# Test results reported in ChEMBL document CHEMBL1157539, “Thousands of chemical starting points for antimalarial lead identification” (Nature, 2010).
# Key:
# Format in all cases: functional
# Plasmodium falciparum [1] = assay: GSK_TCMDC: Inhibition of Plasmodium falciparum 3D7 in whole red blood cells, using parasite LDH activity as an index of growth. Test compounds present at 2uM
# Plasmodium falciparum [2] = assay: GSK_TCMDC: Inhibition of Plasmodium falciparum Dd2 in whole red blood cells, using parasite LDH activity as an index of growth. Test compounds present at 2uM
# HepG2 = assay: GSK_TCMDC: Percent inhibition of human HepG2 cell line. Test compounds present at 10uM.
SMILES,Inhibition (Plasmodium falciparum [1]) [%],Inhibition (Plasmodium falciparum [2]) [%],Inhibition (HepG2) [%]
Cc1cc(F)ccc1Oc1nc(Nc2ccc(N3CCOCC3)c(F)c2)nc2c1S(=O)(=O)CCC2.Cl,96,98,10
CCCOc1ccc(C=C(CC(=O)O)c2nc3ccccc3s2)cc1OCC,89,84,7
Cc1ccc(NC(=O)c2cn(-c3ccccc3)nc2-c2ccc(F)cc2)cc1[N+](=O)[O-],92,38,6
Brc1ccc(Nc2nc(NCC3CCCO3)c3ccccc3n2)cc1 (stereo unspecified),100,99,13
CC(C)(CNCc1cccc(Oc2ccccc2)c1)c1nc(-c2ccnc(N)n2)c(-c2ccc(Cl)c(O)c2)[nH]1.Cl,97,99,28
COc1ccc(CCn2c(=N)c(C(=O)NCc3ccccc3)cc3c(=O)n4cccc(C)c4nc32)cc1,100,37,29
CC(C)(C)c1ccc2oc(=O)n(C3CCN(C(=O)c4ccc([N+](=O)[O-])o4)CC3)c2c1,94,87,0
Cc1cc(N(C)C)nc(Nc2ccc(NC(=O)c3ccccc3F)cc2)n1,89,26,0
Cc1c(CNCCCNc2cc(=O)c3ccccc3[nH]2)sc(/C=N/O)c1Br.Cl,82,0,0
CC(C)(C)C1CCC(CC2=C(C(=O)O)c3ccccc3C2=O)CC1 (stereo unspecified),91,56,0
CCC(=O)N(c1ccccc1)C1CCN(CCCC(NC(=O)Nc2cc(C(F)(F)F)cc(C(F)(F)F)c2)c2ccc(Cl)c(Cl)c2)CC1 (stereo unspecified),99,18,29
CCCC(=O)c1cnc2cc(O)ccc2c1Nc1ccccc1C,99,93,14
O=C(/C=C/c1ccc(Cl)c(Cl)c1)NCCCCCN1CCN(C(=O)Nc2ccc(C(F)(F)F)cc2)CC1,99,0,26
CCc1cn2c3c(cc(C(=O)N[C@@H](Cc4ccccc4)[C@H](O)CNC4CCCCC4)cc13)N(C)S(=O)(=O)C2.O=CO,99,99,20
CCNc1cc(C)nc(Nc2ccc(NC(=O)c3cccs3)cc2)n1,100,50,21
CCCCNC(=O)C(C)NC(=O)c1ccc(O)c(-c2ccc(Cl)c(Cl)c2)c1 (stereo unspecified),98,8,0

SMILES,Inhibition (Plasmodium falciparum [1]) [%],Inhibition (Plasmodium falciparum [2]) [%],Inhibition (HepG2) [%]
Cc1ccc2[nH]c(C)c(Br)c(=O)c2c1,95,84,0
COc1ccccc1C1CCN(C2CCC(NC(=O)/C=C/c3ccc4c(c3)OC(F)(F)O4)CC2)CC1 (stereo unspecified),98,31,52
CCC(C)NS(=O)(=O)c1ccc2nc(Nc3ccc(C)cc3)n(C3CCCCC3C)c2c1 (stereo unspecified),95,99,1
CCN(CC)CCCCOc1ccc2c(c1)C(=O)c1cc(OCCCCN(CC)CC)ccc1-2.Cl,100,44,24
CCc1ccc(C2CCN(CCCCNC(=O)c3ccc(NC(=O)c4ccc(Cl)cc4)cc3)CC2)c(OC)c1,100,80,26
FC(F)(F)c1ccc2[nH]c(-c3cccc(-c4ccc(CNCCc5ccncc5)cc4)c3)nc2c1.O=C(O)C(F)(F)F,99,100,23
Cc1cc(NC(=O)Nc2cccc(Cl)c2Cl)c2ccccc2n1,96,25,0
COc1ccc(-c2nnc(Sc3ccc(C#N)c([N+](=O)[O-])c3)n2CC(C)C)cc1,97,78,3
N#Cc1cccc(NC(=O)Nc2cccc(OC3CCN(Cc4ccccc4)CC3)c2)c1.O=C(O)C(F)(F)F,100,48,5
CC1(C)CC(=O)c2c(O)cc(OCc3ccncc3)cc2O1.Cl,92,47,80
O=C(O)C(F)(F)F.OC1CCCN(Cc2cccc(-c3ccc(-c4nc5ccccc5[nH]4)cc3)c2)C1 (stereo unspecified),85,16,25
CN1CCN(c2ccc(Nc3ccnc4ccc(-c5ccccc5)cc34)cc2)CC1,100,100,20
Cc1cc(CN2CC[C@H](NC(=O)c3ccc(Cl)c(Cl)c3)C2)ccc1OC1CCN(Cc2ccccc2)CC1.O=C(O)C(F)(F)F,98,29,59
Cc1[nH]c(C)c(-c2ccc(OCc3cc(C(F)(F)F)cc(C(F)(F)F)c3)nc2)c(=O)c1Cl,98,96,19
Cc1cccc(NC(=O)N(Cc2cc3cc(C)cc(C)c3[nH]c2=O)C2CC2)c1,97,94,3
Cc1cc(=NN=Cc2ccc(Cl)cc2)c2cccc(C)c2[nH]1,100,47,0
